nsP2pro primary: blocks chikungunya virus nsP2 protease peptide cleavage; FRET peptide cleavage, nsP2pro, fluorescence 1 h; Potency, µM (doses to about 24.9 µM), without a hit: at the top dose activity change, negative = inhibition, hits mostly inhibitors; Q8JUX6; 31,000 tested, 1.1% active; further: nearly all actives have a fitted effect of over 60% in size
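Purified recombinant nsP2pro (150 nM final) in 10 mM Tris-HCl pH 8.0 with 0.01% Tween 20 was preincubated 15 min at room temperature with compound (7 concentrations, up to 25 uM). FRET peptide 2 substrate (2.5 uM final) was then added; fluorescence was read after 1 h.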
nsP2 cell sec: inhibits CHIKV nsP2 protease in cells; shares compounds with nsP2pro primary; cell-based CHIKV nsP2 protease reporter assay; Potency, µM (series often up to 51.1 µM), inactives show at the top dose activity change, negative = inhibition, usual class: inhibitors; 450 tested, 10% active; AID 1964100; further: nearly all actives have a fitted effect of over 70% in size
NSP2 full ctr: full-length CHIKV NSP2 protease inhibition, selectivity. AID 1964101. shares compounds with nsP2pro primary. Potency, µM (titrated, usually from 50.7 µM), for inactives: at the highest dose activity change, negative = inhibition, usual class: inhibitors. Full-length CHIKV NSP2 protease enzymatic counterscreen. 410 tested, 39% active; further: nearly all actives have a fitted effect of over 65% in size
Furin counter: inhibits human furin in a CHIKV nsP2 protease selectivity counterscreen; shares compounds with nsP2pro primary; Recombinant human furin enzymatic counterscreen, fluorogenic substrate; Potency, µM (series often up to 50.6 µM), inactives show top-dose activity change, negative = inhibition, most hits filed as inhibitors; 410 tested, 6% active; AID 1964102
NS23 peptide cs: nsP2pro inhibition on native NS2/3 peptide substrate; shares compounds with nsP2pro primary; Purified CHIKV nsP2 protease, endogenous NS2/3 peptide cleavage; Potency, µM (titrated, usually from 51 µM), for the others: top-dose activity change, negative = inhibition, actives largely listed as inhibitors; 410 tested, 34% active; further: nearly all actives have a fitted effect of over 55% in size
Papain counter: inhibits papain in a CHIKV nsP2 protease selectivity counterscreen. purified papain protease activity, enzymatic inhibition. Potency, µM (doses to about 51 µM), for inactives: at the highest dose activity change, negative = inhibition, most hits filed as inhibitors. 410 tested, 5% active. shares compounds with nsP2pro primary
Target sequence (P00784 whole entry, looked up): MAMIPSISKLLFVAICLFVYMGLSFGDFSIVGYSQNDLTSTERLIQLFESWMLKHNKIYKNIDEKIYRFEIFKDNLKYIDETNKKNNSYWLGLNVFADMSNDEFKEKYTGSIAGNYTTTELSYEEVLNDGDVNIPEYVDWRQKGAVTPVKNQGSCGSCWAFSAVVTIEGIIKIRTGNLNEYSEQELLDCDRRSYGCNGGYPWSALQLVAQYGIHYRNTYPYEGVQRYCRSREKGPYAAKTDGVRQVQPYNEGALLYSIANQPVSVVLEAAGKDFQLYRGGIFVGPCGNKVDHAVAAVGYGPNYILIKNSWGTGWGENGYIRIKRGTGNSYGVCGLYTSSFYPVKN
nsP2pro conf qHTS: confirmation of CHIKV nsP2 protease inhibitors; shares compounds with nsP2pro primary; CHIKV nsP2 protease enzymatic activity, qHTS; Potency, µM (titrated, usually from 25.5 µM), inactives show at the highest dose activity change, negative = inhibition, usual class: inhibitors; 410 tested, 43% active; further: nearly all actives have a fitted effect of over 75% in size
HCV NS3 4A cs: inhibits HCV NS3/4A protease in an nsP2pro selectivity counterscreen; shares compounds with nsP2pro primary; HCV NS3/4A protease biochemical counterscreen; Potency, µM (doses to about 50.9 µM), hits mostly inhibitors; 410 tested, 20% active; further: nearly all actives have a fitted effect of over 55% in size
An asterisk follows results filed as active; i = inactive; ? = inconclusive; nt = no result shown; [ ] = another dose, or the depositor's remark. The sample as a whole holds a higher share of hits than the screen did. The call rests on the fitted dose curve. On the % scale 0 is the no-effect control and ±100 the full control effect; potency means the concentration at half of the fitted maximal effect.

SMILES | nsP2pro primary | others
CC1(C)CN(C(=O)COc2ccccc2)CC(=O)N(Cc2ccccc2)C1 | -12%
O=C(NC1CCCc2c1cnn2-c1ccc(F)cc1F)c1ccc(C(=O)c2ccccc2)cc1 (stereo unspecified) | -3%
Cc1cc(C)nc(NC(=S)N2CCN(c3ccc(Cl)c(Cl)c3)CC2)c1 | 0%
O=C(Cn1ccn2nc3c(c2c1=O)CCCC3)NCc1cccs1 | 13%
COc1ccccc1NC(=O)C1=C(C)Nc2ncnn2C1c1ccc[nH]1 (stereo unspecified) | 8.9µM* | nsP2 cell sec=5%
CS(=O)(=O)c1ncc(Cl)c(C(=O)N(Cc2ccc(Cl)cc2)Cc2ccco2)n1 | 4.8µM* | nsP2 cell sec=2.6µM*;NSP2 full ctr=?;Furin counter=-6%;NS23 peptide cs=4.1µM*;Papain counter=2%;nsP2pro conf qHTS=2.2µM*;HCV NS3 4A cs=i
CC(C)(C)OC(=O)N1CCN(c2ccc(NCc3ccc(-c4ccc(C#N)cc4)nc3)cc2)CC1 | 0%
CCC(C)/C=C(C)/C=C/C1=CC2=CC(=O)C3(C)OC(C)(O)C(C(=O)OC)C3C2=CO1 (stereo unspecified) | ? | nsP2 cell sec=-4%[17.6 µM];NSP2 full ctr=-15%[17.3 µM];Furin counter=-9%[17.3 µM];NS23 peptide cs=-11%[17.2 µM];Papain counter=4%[17.2 µM];nsP2pro conf qHTS=?;HCV NS3 4A cs=i
COc1ccc(CCC(=O)N2CCOCCNC(=O)CC2)cc1 | 3%
CC(=O)OC[C@@]12C(=O)C[C@@H](C)[C@]3(C[C@@H](c4ccoc4)OC3=O)[C@H]1CC[C@H](OC(C)=O)[C@]21CO1 | -20%[10 µM]
c1ccc(-c2n[nH]c(CC3CCNC3)n2)cc1 (stereo unspecified) | i
CC[C@@H](C)Nc1cc(C(=O)NC2CC3CC[C@@H](C2)N3c2ccc(C(=O)C3CC3)cn2)c(C)cc1C(N)=O (stereo partly specified) | -1%
CNC(=O)C1=C(C)NC(Nc2nc3ccccc3o2)=NC1c1[nH]ncc1Cl (stereo unspecified) | -16%
COc1cccc(NC(=S)N2CCN(c3ccc4ccccc4n3)CC2)n1 | -14%
Cc1ccc(S(=O)(=O)N2CCCCCC2c2nnc(C)o2)c(C)c1 (stereo unspecified) | 2%
CC(C)c1cc(C(=O)N2Cc3ccc(CN4CCN(C)CC4)cc3C2)c(O)cc1O | -11%
Cc1ccc(-c2nc3ccccn3c2Nc2ccc3c(c2)OCO3)o1 | -7%
Cc1cc(=O)oc2c3c(ccc12)OCN(Cc1ccc(Cl)cc1)C3 | 12%
Cc1c(CN2CC[C@H]3CC[C@@H](C2)N3)c(=O)n(-c2ccccc2)n1C | 4%
C=C(CO)C(=O)O[C@H]1C[C@@]23O[C@@H]2CC/C(=C/[C@H]2OC(=O)C(=C)[C@H]12)CO[C@H]3O | ? | nsP2 cell sec=12%[33.5 µM];NSP2 full ctr=?;Furin counter=-1%[33.5 µM];NS23 peptide cs=?;Papain counter=-7%[33.5 µM];nsP2pro conf qHTS=-38%[16.7 µM];HCV NS3 4A cs=?
O=C(Nc1cccc(C(F)(F)F)c1)c1cnn(-c2cccc(F)c2)c1C1CCNCC1 | 8.9µM* | nsP2 cell sec=114%;NSP2 full ctr=12µM*;Furin counter=-7%;NS23 peptide cs=?;Papain counter=3%;nsP2pro conf qHTS=?;HCV NS3 4A cs=7.3µM*
CN(Cc1ccc(OC(F)(F)F)cc1)Cc1cccc(C(F)(F)F)c1 | -8%
CC(=O)N1CCN(c2nc3c(s2)CC(C(=O)Nc2cc(Cl)ccc2F)CC3)CC1 (stereo unspecified) | i
COc1ccc(CN2CCCC3(C2)CN(C)C(=O)O3)cc1C(=O)O (stereo unspecified) | -5%
CCN(CC)C(=O)N[C@H]1C[C@@H]2c3cccc4[nH]cc(c34)C[C@H]2N(C)C1 | 22%
SMILES | nsP2pro primary | others
CC(C)c1cc(C(=O)N2CC[C@H](CO)[C@H](O)C2)cs1 | -5%
O=C(CCO[C@@H]1O[C@H](CO)[C@@H](O)[C@H](O)[C@H]1O)c1ccc(O)cc1 | -18%
O=C1OC(/C=C/c2ccccc2)=NC/1=C\c1cccnc1 | 8%
O=C(Nc1cccc(Cl)c1)c1cc(-c2ccc[nH]2)n[nH]1 | 11%
Fc1ccc(-c2ccc(Nc3nc(-c4ccncc4)nc4ccccc34)cc2F)c(F)c1 | i
COc1ccc(NC(=O)c2nc(S(=O)(=O)Cc3ccc(C)cc3)ncc2Cl)cc1 | -30%
CN(C)c1nc2c(c(N3C[C@@H](CN4CCCC4)[C@@H](CO)C3)n1)CCCC2 | -5%
CCOc1ccc(CNC(=O)COc2cc(=O)n(C)c3ccccc23)cc1 | ? | nsP2 cell sec=2%
N#Cc1ccccc1Nc1ncc(-c2cccc3ccccc23)o1 | -61%
Cc1ccc(Nc2ncc(C(=O)N3CCN(c4cccc(Cl)c4)CC3)c3ccccc23)cc1Cl | -20%
CCC(C)n1cc(C)c2c(C(=O)NCc3c(C)cc(C)[nH]c3=O)cc(-c3ccc(N4CCNCC4)nc3)cc21 (stereo unspecified) | 64%
O=C(c1cc(-c2ccc(Cl)cc2)on1)N(Cc1ccc(F)cc1)Cc1ccco1 | -8%
CCS(=O)(=O)c1ncc(Cl)c(C(=O)N(Cc2ccccc2)Cc2ccco2)n1 | 11µM* | nsP2 cell sec=3.3µM*;NSP2 full ctr=16µM*;Furin counter=-3%;NS23 peptide cs=5.2µM*;Papain counter=-6%;nsP2pro conf qHTS=4.5µM*;HCV NS3 4A cs=i
CC(=O)OC12CC(C)C(O)C1/C=C(/COC1OC(CO)C(O)C(O)C1O)CCC1C(/C=C(\C)C2=O)C1(C)C (stereo unspecified) | 2%[10 µM]
[2H]N[C@@H](Cc1ccccc1)C(=O)N1CCC[C@H]1C(=O)N[C@@H](CCCNC(=N)N)C(=O)N1CCC[C@H]1C(=O)NCC(=O)NCC(=O)NCC(=O)NCC(=O)N[C@@H](CC(N)=O)C(=O)NCC(=O)N[C@@H](CC(=O)O)C(=O)N[C@@H](Cc1ccccc1)C(=O)N[C@@H](CCC(=O)O)C(=O)N[C@@H](CCC(=O)O)C(=O)N[C@H](C(=O)N1CCC[C@H]1C(=O)N[C@@H](CCC(=O)O)C(=O)N[C@@H](CCC(=O)O)C(=O)N[C@@H](Cc1ccc(O)cc1)C(=O)N[C@@H](CC(C)C)C(=O)O)[C@@H](C)CC | -26%[5.1 µM]
Cc1ccc(NC(=O)C2N(C(C)C)C(=O)C23CCCCC3)cc1 (stereo unspecified) | -7%
COC(=O)[C@]12CCC(C)(C)C[C@H]1[C@H]1C(=O)C=C3[C@@]4(C)C=C(C#N)C(=O)C(C)(C)[C@@H]4CC[C@@]3(C)[C@]1(C)CC2 | ? | nsP2 cell sec=?;NSP2 full ctr=?;Furin counter=-3%;NS23 peptide cs=?;Papain counter=?;nsP2pro conf qHTS=?;HCV NS3 4A cs=i
CC(C)(C)C(=O)N1CCN(c2cccc(Nc3nn4c(=O)c5ccccc5nc4s3)c2)CC1 | i
CC(C)CC(=O)N1[C@@H](c2ccco2)[C@@H](CO)C[C@]12CCCCN(CCO)C2=O | ? | nsP2 cell sec=-2%
O=C(NCc1ccccc1)c1nc(S(=O)(=O)Cc2ccc(F)cc2)ncc1Cl | 7.6µM* | nsP2 cell sec=0.46µM*;NSP2 full ctr=12µM*;Furin counter=-2%;NS23 peptide cs=5.2µM*;Papain counter=-4%;nsP2pro conf qHTS=3.6µM*;HCV NS3 4A cs=?
C[N+](C)(C)C1CCC(CC2CCC([N+](C)(C)C)CC2)CC1 (stereo unspecified) | -2%
Cc1ccc(C#Cc2cc(-c3nn(-c4nc(C(=O)O)cs4)c(CC4CC4)c3Cc3ccc(S(N)(=O)=O)c(F)c3)ccc2F)o1 | 4µM* | nsP2 cell sec=0.13µM*;NSP2 full ctr=?;Furin counter=-22%;NS23 peptide cs=56%;Papain counter=23µM*;nsP2pro conf qHTS=-52%;HCV NS3 4A cs=i
S=C(SSC(=S)N1CCCCC1)N1CCCCC1 | 2.5µM* | nsP2 cell sec=13µM*;NSP2 full ctr=15µM*;Furin counter=-2%;NS23 peptide cs=16µM*;Papain counter=-25%;nsP2pro conf qHTS=3.6µM*;HCV NS3 4A cs=i
CC1C=CC2CCCCC2C1CCC1CC(O)CC(=O)O1 (stereo unspecified) | 22%
CCOC(=O)c1c(-c2ccc(C)cc2)csc1NC(=O)c1cc(-c2ccc(OC)cc2)on1 | -20%
CC[C@@H](CO)NC(=O)[C@@H]1C=C2c3cccc4[nH]cc(c34)C[C@H]2N(C)C1 | -6%

Assay outcomes as filed in PubChem.
